Most compounds without a hit are left out; they make up all but 3.4% or so of the library.
GPR151 activ: activators of human GPR151, primary screen, cell-based, PathHunter beta-arrestin, luminescence. activation, % at 11.2 µM. 650,000 compounds, 1% hits. PathHunter beta-arrestin GPR151 cells. G-protein coupled receptor 151 (Homo sapiens), Q8TDV0; in the data active = activation above about 4.9%
MITF primary: MITF inhibitors, primary screen, biochemical, AlphaScreen, human | AlphaScreen MITF homodimerization, bead proximity signal | AID 1259374, 2018 | 650,000 compounds, 0.91% hits | inhibition, % at 2.6 µM | Microphthalmia-associated transcription factor (Homo sapiens), O75030; in the data active = inhibition above about 50%
TEAD-YAP inh: TEAD-YAP interaction inhibition, primary screen, TEAD-YAP interaction inhibitor project, luminescence, HEK-TIYL cells; TEAD-Gal4/YAP UAS-luciferase luminescence; AID 1259422, 2018; inhibition, % at 9.12 µM; 640,000 compounds, 1.4% hits; in the data active = inhibition above about 32%
FBW7 activator: FBW7 E3 ligase activators, primary screen, biochemical, AlphaScreen, human. F-box/WD repeat-containing protein 7 (Homo sapiens), Q969H0. AlphaScreen FBW7–phospho-cyclin E peptide binding, activator screen. normalized activity (activation), % at 26.1 µM. 650,000 compounds, 0.13% hits. AID 1259310, 2017; in the data active = normalized activity above about 1.9%;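 note: purified mutant Fbw7 with reduced substrate affinity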
Target sequence (Q969H0 whole entry, looked up): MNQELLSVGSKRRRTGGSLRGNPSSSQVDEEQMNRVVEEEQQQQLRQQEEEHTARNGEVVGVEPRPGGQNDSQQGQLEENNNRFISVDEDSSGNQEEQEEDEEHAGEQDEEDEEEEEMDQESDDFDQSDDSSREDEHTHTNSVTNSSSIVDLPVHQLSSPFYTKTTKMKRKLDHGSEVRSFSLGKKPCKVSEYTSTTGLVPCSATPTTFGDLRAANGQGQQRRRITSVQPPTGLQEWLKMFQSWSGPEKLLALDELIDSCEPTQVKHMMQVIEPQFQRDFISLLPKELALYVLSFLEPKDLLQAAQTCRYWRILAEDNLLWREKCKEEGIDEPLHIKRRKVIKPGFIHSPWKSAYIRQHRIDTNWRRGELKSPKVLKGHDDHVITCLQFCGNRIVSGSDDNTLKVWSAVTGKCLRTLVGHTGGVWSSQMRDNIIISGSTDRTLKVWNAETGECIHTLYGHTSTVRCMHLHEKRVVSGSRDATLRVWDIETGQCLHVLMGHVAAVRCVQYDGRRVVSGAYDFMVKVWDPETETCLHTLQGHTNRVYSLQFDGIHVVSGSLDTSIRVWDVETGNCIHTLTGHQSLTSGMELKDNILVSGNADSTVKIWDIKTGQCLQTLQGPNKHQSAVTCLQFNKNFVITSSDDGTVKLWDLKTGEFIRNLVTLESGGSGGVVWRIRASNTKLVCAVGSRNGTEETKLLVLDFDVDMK
Numbers stand for hits; - = inactive.

SMILES	GPR151 activ	MITF primary	TEAD-YAP inh	FBW7 activator
C=CCNC(=O)c1ccccc1N(Cc1ccccc1)S(=O)(=O)c1ccc(OC)cc1	-	-	55	-
CC(C)C(=O)Nc1c(C(=O)Nc2ccc3c(c2)OCO3)oc2ccccc12	-	-	-	-
COc1cc(Nc2ccnc(Nc3ccc(-n4ccnc4)cc3)n2)cc(OC)c1OC	-	-	51	-
Cn1ncc(-c2ccnc(Nc3ccc(N4CCOCC4)cc3)c2)c1N	-	-	34.9	-
O=C(CN(Cc1ccc(Br)cc1)S(=O)(=O)c1ccccc1)NC1CC1	-	-	-	-
O=c1nc(N/N=C/c2ccc(Cl)cc2Cl)cn[nH]1	-	-	67.0	-
CCc1ccc(C(=O)COC(=O)c2ccccc2[N+](=O)[O-])cc1	-	-	54.7	-
CCOc1ccc(N(C(C)C(=O)Nc2cc(Cl)ccc2OC)S(C)(=O)=O)cc1 (configuration not stated)	-	-	32.5	-
O=C(N/N=C\c1cc(Cl)ccc1O)c1cccs1	-	-	43.3	-
COC(CNC(=S)Nc1cccc(Cl)c1)OC	-	-	-	-
O=C1OC(c2ccc(F)cc2)/C(=C(\O)c2ccccc2)C1=O (configuration not stated)	-	-	-	-
Cc1nnc(SCC(=O)NCCc2ccccc2)n1-c1ccc(F)cc1	-	-	-	-
O=C(NC1CC1)c1ccc2cncc(-c3ccsc3)c2n1	-	-	71	-
COc1ccc(-c2cc(=O)c3ccc(O)cc3o2)cc1	-	-	55.7	-
c1ccc(-c2cc3ccccc3[nH]2)nc1	-	-	-	-
O=C1CCCN1CCn1cnc2c(Nc3ccc4c(c3)OCO4)nc(Nc3ccccc3)nc21	-	-	-	-
O=C(Nc1cccc(Br)c1)Nc1nnc(N2CCCCCC2)s1	-	-	-	-
CC(=O)C1=NN(c2ccccc2)C(c2ccccc2OCc2ccc(Cl)cc2)N1c1ccc(Cl)cc1 (configuration not stated)	-	-	-	-
Cc1cc(Cl)ccc1OCC(O)CN1CCC(C)CC1 (configuration not stated)	-	-	-	-
COc1ccc(-c2cc3nc(C)c(C)c(Cl)n3n2)cc1	-	-	-	-
COc1ccccc1-c1nnc2sc(-c3cc4ccccc4o3)nn12	-	-	53	-
Cc1cc(C)c(C#N)c(SC2CC(=O)N(c3ccccc3)C2=O)n1 (configuration not stated)	-	-	38.0	-
C(=C\c1ccc2ccccc2n1)/c1cccnc1	-	-	77	-
CCCn1c2ccccc2c2nnc(SCC(N)=O)nc21	-	-	-	-
COC(=O)c1cccc2c1N[C@@H](c1ccc(C(=O)O)cc1)[C@H]1CC=C[C@@H]21	-	59	-	-
SMILES	GPR151 activ	MITF primary	TEAD-YAP inh	FBW7 activator
COc1ccc(C2/C(=C(\O)c3ccc(Cl)cc3)C(=O)C(=O)N2c2nc3ccccc3s2)c(OC)c1 (configuration not stated)	-	-	41	-
COc1cc(C(=O)N/N=C/c2ccc(O)cc2)cc(OC)c1OC	-	-	57	-
COCCN(CCOC)S(=O)(=O)c1ccc(C(=O)Nc2nc(-c3ccc(C)cc3C)cs2)cc1	-	-	36	-
Cc1cc(C)cc(C(=O)O/N=C(\N)c2ccccn2)c1	-	-	-	-
Cc1ncn(-c2ccc(Nc3nccc(Nc4cccc(N5CCOCC5)c4)n3)cc2)n1	-	-	63.4	-
Brc1cccc(CN2CCN(Cc3ccccn3)CC2)c1	-	-	-	-
COc1ccc(-c2cccc(C(=O)NCCOc3ccccc3)n2)cc1	-	-	-	8.0
O=C(O)c1c[nH]c2ccc(S(=O)(=O)N3CCCc4ccccc43)cc2c1=O	-	-	48.5	-
COc1ccc(/C=C/C(=O)NNC(=O)COc2ccc(Br)cc2Br)cc1	-	-	-	-
Cc1ccc(N2C(=O)CC(NC34CC5CC(CC(C5)C3)C4)C2=O)cc1 (configuration not stated)	-	-	-	-
COc1ccc(-c2csc(NC(=O)c3cc(Cl)ccc3[N+](=O)[O-])n2)cc1C	-	-	53	-
COc1ccc(CCNc2nc(Nc3cnccn3)nc3c2ncn3C(C)C)cc1	-	-	36	-
O=C1NCCN(Cc2cccc(Oc3ccccc3)c2)C1CC(=O)N1CCC(O)CC1 (configuration not stated)	-	-	-	-
O=C(Nc1ccc(N2CCOCC2)cc1)c1ccnc(N2CCC(N3CCOCC3)CC2)c1	-	-	-	-
Cc1nc2c3ccccc3nc(SCC(=O)Nc3cc(C)[nH]n3)n2n1	-	-	55.7	-
COc1ccc(/C=N/Nc2nc3ccccc3n2C)cc1OC	-	-	-	-
O=C(N/N=C\c1ccccc1[N+](=O)[O-])c1n[nH]c2c1CCCC2	-	-	54.3	-
CN(Cc1ccccc1)c1cc(-c2ccncc2)nc(-c2cccnc2)n1	-	-	-	-
CC(C)(C)c1nnc(N/N=C/c2cc(Br)ccc2O)n(N)c1=O	-	62.6	75.0	-
Clc1ccccc1OCc1nc(-c2ccccn2)no1	-	-	-	-
Cc1cccc(C2CC(=O)Nc3cc4c(cc32)OCCO4)c1 (configuration not stated)	-	-	40	-
Oc1ccc(CCNc2nc(Nc3cnccn3)nc3nc[nH]c23)cc1	-	-	39.0	-
CC(=O)N(C1=C(N(C)C)C(=O)c2ccccc2C1=O)c1ccc(Cl)c(Cl)c1	-	-	82	-
COc1cccc(/C=C2\SC(N3CCCC3)=NC2=O)c1OC	-	-	-	-
CC1=C(C(=O)Nc2ccc(Cl)cc2)C(c2ccncc2)C(C#N)=C(SCC(=O)Nc2ccc(C)cc2C)N1 (configuration not stated)	-	-	-	-
SMILES	GPR151 activ	MITF primary	TEAD-YAP inh	FBW7 activator
COc1ccc(C=O)cc1OS(=O)(=O)c1ccc(Cl)cc1	-	-	-	-
CCc1cccc(C)c1NC(=O)CCC(=O)O	-	-	-	-
COc1ccc(S(=O)(=O)N2CCCN(Cc3ccccc3)CC2)cc1	-	-	-	-
O=C(NCC1Cc2cc(Cl)cc(-c3ncccn3)c2O1)c1ccc(N2CCCC2)cc1 (configuration not stated)	-	-	46	-
O=C(c1ccc(N2CCC(NCCc3cccc(F)c3)CC2)cc1)N1CCCC(O)C1 (configuration not stated)	-	-	-	-
COC(=O)c1ccc(C2C=C(c3ccccc3)Nc3nnnn32)cc1 (configuration not stated)	-	-	-	-
Cn1ncc(-c2ccnc(Nc3ccc(-n4cnc(N5CCOCC5)n4)cc3)c2)c1NC(=O)Cc1ccccc1	-	-	42.1	-
Cc1ccc(Nc2nc(N3CCOCC3)c3ccccc3n2)cc1Cl	-	-	-	-
O=[N+]([O-])c1cccc(/C=N/Nc2ccccn2)c1O	-	94	78	-
Cc1cccc(-c2n[nH]c(=S)n2-c2ccccc2)c1	-	-	49	-
COc1cccc(/C=N/NC(=O)CSc2cc(C)nc3ccc(C)cc23)c1O	-	-	44	-
C#CCn1c(=NC(=O)C2COc3ccccc3O2)sc2cc(OC)c(OC)cc21 (configuration not stated)	-	-	35	-
Cc1c(CN2CCC3(CC2)NC(=O)c2ccccc2O3)cnn1C	-	-	-	-
CC(=O)c1ccc(OCC(=O)Nc2nccs2)cc1	-	-	55	-
